Most compounds without a hit are left out; they make up all but 2.9% or so of the library.
Pol eta inh: inhibitors of human DNA polymerase eta; Q9Y253; recombinant Pol eta, fluorescent DNA replication assay; Potency, µM (titrated, usually from 114 µM), for inactives: at the top dose activity change, negative = inhibition, actives largely listed as inhibitors; hit rate 1.2% among 390,000; AID 588591; note: potency is the fitted concentration of half-maximal effect; % is set by controls: 0 for no effect and ±100 for the full control effect
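Pol eta (10 nM) was preincubated with compounds for 15 min at room temperature, after which fluorescent replication substrate (50 nM final) was added to start the reaction. Fluorescence was read kinetically at 0 and 10 min.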
Pol iota inh: blocks human DNA polymerase iota activity; Q9UNA4; Pol iota fluorescent replication assay, 10 min; Potency, µM (top dose mostly 115 µM), for the others: at the highest dose activity, negative = inhibition, usual class: inhibitors; hit rate 1% among 390,000; AID 588590; note: potency is the fitted concentration of half-maximal effect
Target sequence (Q9UNA4 whole entry, looked up): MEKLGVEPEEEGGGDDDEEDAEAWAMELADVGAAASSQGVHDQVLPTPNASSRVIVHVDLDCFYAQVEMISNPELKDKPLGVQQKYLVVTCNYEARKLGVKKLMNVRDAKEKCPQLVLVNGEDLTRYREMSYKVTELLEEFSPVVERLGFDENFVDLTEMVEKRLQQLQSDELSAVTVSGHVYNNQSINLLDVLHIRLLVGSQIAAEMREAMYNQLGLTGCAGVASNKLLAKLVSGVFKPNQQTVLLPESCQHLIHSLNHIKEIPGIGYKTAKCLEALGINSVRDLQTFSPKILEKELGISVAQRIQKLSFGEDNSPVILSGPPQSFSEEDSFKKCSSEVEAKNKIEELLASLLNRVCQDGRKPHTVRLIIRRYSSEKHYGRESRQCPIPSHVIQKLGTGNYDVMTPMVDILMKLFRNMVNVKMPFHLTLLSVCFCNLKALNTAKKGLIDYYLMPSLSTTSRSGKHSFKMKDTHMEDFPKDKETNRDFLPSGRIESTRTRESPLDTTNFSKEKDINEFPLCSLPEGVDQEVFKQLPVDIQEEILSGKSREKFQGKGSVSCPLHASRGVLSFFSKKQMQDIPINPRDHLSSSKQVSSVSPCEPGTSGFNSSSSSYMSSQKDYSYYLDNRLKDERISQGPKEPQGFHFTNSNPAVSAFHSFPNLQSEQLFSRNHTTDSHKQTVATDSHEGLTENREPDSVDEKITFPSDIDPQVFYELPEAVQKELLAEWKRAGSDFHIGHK
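Pol iota at 10 nM preincubated 15 min with compounds at room temperature; reaction started with fluorescent substrate, 50 nM final. Fluorescence read kinetically at 0 and 10 min; buffer-only wells as negative control.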
PI5P4Ka inh: blocks human PI5P4K alpha kinase activity; P48426; PI5P4Kalpha enzyme, ADP-Glo luminescence, 60 min; hits give low values; max response, %; hit rate 1.2% among 330,000; AID 652105; active = max response of -50% or lower; inconclusive = between -30% and -50%; inactive = -30% or higher; note: value at the top dose of about 77 µM; % is set by controls: 0 for no effect and ±100 for the full control effect
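PI5P4Kalpha ADP-Glo assay; 5 microM ATP final; 60 min RT reaction; HEPES pH 7.4/EGTA/CHAPS, 5% DMSO; controls lacking substrate or enzyme; luminescent end-point.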
12-LOX inh: inhibitors of human 12S-lipoxygenase ALOX12 | P18054 | purified 12hLO, xylenol orange hydroperoxide absorbance | Potency, µM (series often up to 108 µM), without a hit: top-dose activity change, negative = inhibition, most hits filed as inhibitors | hit rate 1.1% among 580,000; note: potency is the fitted concentration of half-maximal effect; % is set by controls: 0 for no effect and ±100 for the full control effect
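Purified human 12hLO (150 nM final) in 25 mM Hepes, 0.01% Triton X-100, pH 7.0 was preincubated 15 min at room temperature with compound. Then 40 uM arachidonic acid was added, 30 min. Hydroperoxide was read by Fe-XO absorbance ratio 573/405 nm.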
Pol beta inh: inhibitors of human DNA polymerase beta | P06746 | Pol beta primer extension/strand displacement, fluorescence kinetic | Potency, µM (top dose mostly 114 µM), for inactives: top-dose activity change, negative = inhibition, hits mostly inhibitors | hit rate 1.3% among 340,000; note: potency is the fitted concentration of half-maximal effect; % is set by controls: 0 for no effect and ±100 for the full control effect
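Reaction started by 50 nM substrate onto compound-treated Pol beta (10 nM, 15 min preincubation, room temperature); plates read at 0 min and 10 min. Normalized concentration-effect data fitted by four-parameter Hill equation.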
POLK inh: DNA polymerase kappa (human) inhibition; Q9UBT6; purified Pol kappa, fluorescent DNA synthesis assay, 10 min; Potency, µM (titrated, usually from 107 µM), inactives show at the top dose activity, negative = inhibition, most hits filed as inhibitors; hit rate 0.53% among 400,000; note: potency is the fitted concentration of half-maximal effect; % is set by controls: 0 for no effect and ±100 for the full control effect
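Here, compound and 10 nM enzyme are combined for 15 min at room temperature; adding 50 nM substrate (final) starts DNA synthesis, tracked by fluorescence at 0 and 10 min against buffer-only wells.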
Numbers without * were called inactive; ! = a repeat was not active. Unless noted, calls come from the whole dose curve; as a rule, active = well fitted inhibition curve with a large enough effect; inconclusive = small, poorly fitted or top-dose-only effect, or another doubt; inactive = no such curve, though single readings can be large or run the other way.

Cc1sc(-n2c(C)cc(C=O)c2C)c(C(=O)O)c1C was read as Pol eta inh 50µM*, Pol iota inh 35µM*, 12-LOX inh inconclusive, Pol beta inh inconclusive and POLK inh -25%.
For CCOc1ccc(-c2cc3c(=O)n(CCNC(=O)c4ccncc4)ccn3n2)cc1 the results were 12-LOX inh 47%.
Screening O=C(COc1cccc2ccccc12)N/N=C/c1ccccc1OCc1ccc(C(=O)O)cc1 returned Pol eta inh 79µM*, Pol iota inh 23%, PI5P4Ka inh -2, 12-LOX inh 14%, Pol beta inh 89µM* and POLK inh -25%.
O=C1CC(c2ccc(Cl)cc2)CC(=O)C1CS(=O)(=O)c1ccccc1 (centres undefined) was read as Pol eta inh 13%, Pol iota inh 41%, PI5P4Ka inh -58*, 12-LOX inh 35µM*, Pol beta inh -4% and POLK inh -3%.
For CCCn1c(=O)[nH]c(=O)c2c1nc(-c1ccc3ccccc3c1)n2CCN1CCOCC1 the results were 12-LOX inh 3%.
Screening COc1ccc(C2COc3cc(O)ccc3C2)c(OC)c1O (centres undefined) returned Pol eta inh 0%, Pol iota inh 79µM*, PI5P4Ka inh -6, 12-LOX inh 35µM* and POLK inh 9%.
For CCOC(=O)c1cc2c(=O)n3ccccc3nc2n(Cc2ccco2)c1=NC(=O)c1ccc(OCC)cc1 the results were Pol eta inh -5%, Pol iota inh inconclusive, 12-LOX inh -29%, Pol beta inh 20% and POLK inh -37%.
O=C(Nc1nc(-c2ccccc2)cs1)c1ccccc1NS(=O)(=O)c1ccc(F)cc1 was read as Pol eta inh 50µM*, Pol iota inh -25%, PI5P4Ka inh -16, 12-LOX inh inconclusive, Pol beta inh 45µM* and POLK inh -12%.
Screening Cc1ccc(NC(=O)CSc2nc(-c3cccs3)nc3cc(=O)[nH]n23)cc1 returned Pol eta inh 79µM*, Pol iota inh inconclusive, 12-LOX inh -4%, Pol beta inh 32µM* and POLK inh -34%.
For C=CCc1cc(C)ccc1OCC(O)CN1CCN(c2ccccc2)CC1 (centres undefined) the results were Pol eta inh -22%, Pol iota inh 3%, 12-LOX inh inconclusive, Pol beta inh 5% and POLK inh -10%.
CCc1ccc(S(=O)(=O)/N=C2\C=C(NS(=O)(=O)c3ccccc3)C(=O)c3ccccc32)cc1 was read as Pol eta inh 89µM*, Pol iota inh inconclusive, PI5P4Ka inh inconclusive, 12-LOX inh inconclusive, Pol beta inh inconclusive and POLK inh -27%.
`Cc1cc(C(F)(F)F)c(C#N)c(=S)[nH]1` gave 12-LOX inh 16µM*.
For COCCN=C1Sc2nc3ccc(C)cc3cc2CN1Cc1cccs1 the results were Pol eta inh -23%, Pol iota inh 62%, PI5P4Ka inh 4, 12-LOX inh inconclusive, Pol beta inh -11% and POLK inh 1%.
Screening O=c1oc2ccccc2c(O)c1/C=C1\C=Nc2ccccc21 returned Pol eta inh 9%, Pol iota inh inconclusive, PI5P4Ka inh -56*, 12-LOX inh inconclusive, Pol beta inh -14% and POLK inh -14%.
Screening COC(=O)c1ccc2nc(-c3ccco3)c(Cc3ccccc3)n2c1 returned PI5P4Ka inh -26 and 12-LOX inh 40µM*.
For Cc1ccc(S(=O)(=O)NC(=O)NN2CC3CCCC3C2)cc1 (centres undefined) the results were Pol eta inh -11%, Pol iota inh 11%, PI5P4Ka inh -2, 12-LOX inh 3.1µM*!, Pol beta inh 32% and POLK inh 2%.
COc1ccc(-c2nnc(-c3ccco3)o2)cc1OC was read as 12-LOX inh 21%.
COc1ccc(OC)c(NC(=O)COC(=O)c2cc(S(=O)(=O)N3CCOCC3)ccc2F)c1 was read as 12-LOX inh -1%.

Screening results deposited in PubChem BioAssay by National Center for Advancing Translational Sciences (NCATS).
